Compound activity from PubChem BioAssay.
PTHR1 ag = qHTS for PTHR1 Agonists: Primary Screen; Parathyroid hormone/parathyroid hormone-related peptide receptor (Homo sapiens), Q03431; HEK293 GP2 PTHR1 cells, GloSensor cAMP luminescence, 1 h; Potency, µM (titrated, usually from 115 µM), without a hit: at the highest dose activation, hits mostly activators; hit rate 0.075% among 410,000; AID 743266, 2014; further: potency means the concentration at half of the fitted maximal effect; nearly all actives have a fitted effect of over 55% in size
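HEK-293-derived GP2 cells expressing PTHR1 and a GloSensor cAMP reporter, 3,000/well, plated overnight, given luciferin plus IBMX (each 0.5 mM as added) for 1 h at 37 °C, then compound for 1 h at 37 °C. Luminescence was read after 15 min at room temperature.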
miR-21 act = qHTS Assay for Modulators of miRNAs and/orActivators of miR-21. HeLa miR-21 FLuc reporter, luciferase, 48 h. 340,000 tested, under 10 active. AID 2288, 2010. Potency, µM (doses to about 38.3 µM), for inactives: top-dose activity change, positive = activation, hits mostly activators;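 further: % of control where 0% means no effect; miR-21 action dims this reporter so a rising signal means less miR-21 action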
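Luminescence from a firefly luciferase reporter carrying a miR-21 binding site downstream, stably expressed under a CMV promoter in HeLa cells that make miR-21 endogenously, reports miRNA modulation after 48 h compound exposure up to approximately 40uM final.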
Giardia killer = Small Molecules that selectively kill Giardia lamblia: qHTS; Giardia lamblia trophozoite viability; activity change, % at 7.66 µM, hits read low; hit rate 0.15% among 340,000; in the data active means activity change below about -80%; inconclusive means between about -30% and that limit;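 further: parasites exposed to compound for two days anaerobically before the ATP read; on the % scale 0 is the no-effect control and ±100 the full control effect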
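ATP-content bioluminescence gauges trophozoite survival. Cells (100/well) receive compound and incubate anaerobically for 48 hrs at 37 deg C; detection reagent follows for 15-30 min at room temperature.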
PINK1 expr mod = A Quantitative High throughput Screen to Identify Chemical Modulators of PINK1 Expression; PINK1 immunofluorescence, high-content cytometry, 24 h; Potency, µM (highest dose often 76.6 µM), without a hit: at the highest dose activation (PINK1 increase), hits mostly activators; hit rate 0.2% among 410,000; active means well fitted activation curve with a large enough effect; inconclusive means small, poorly fitted or top-dose-only effect; cell line not stated here; further: potency means the concentration at half of the fitted maximal effect; % of control where 0% means no effect; nearly all actives have a fitted effect of over 65% in size
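PINK1 protein level read as immunofluorescence by microplate cytometer in a fixed, stained stable cell line after 24 h exposure to five compound concentrations, with CCCP as control.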
ALOX12 inh = Primary qHTS assay for inhibitors of human arachidonate 12S-lipoxygenase (ALOX12): Round 2 | purified 12hLO, xylenol orange hydroperoxide absorbance | hit rate 1.1% among 580,000 | Polyunsaturated fatty acid lipoxygenase ALOX12 (Homo sapiens), P18054 | Potency, µM (titrated, usually from 108 µM), without a hit: at the highest dose activity change, negative = inhibition, actives largely listed as inhibitors; further: potency means the concentration at half of the fitted maximal effect; on the % scale 0 is the no-effect control and ±100 the full control effect
Target sequence (P18054 whole entry, looked up): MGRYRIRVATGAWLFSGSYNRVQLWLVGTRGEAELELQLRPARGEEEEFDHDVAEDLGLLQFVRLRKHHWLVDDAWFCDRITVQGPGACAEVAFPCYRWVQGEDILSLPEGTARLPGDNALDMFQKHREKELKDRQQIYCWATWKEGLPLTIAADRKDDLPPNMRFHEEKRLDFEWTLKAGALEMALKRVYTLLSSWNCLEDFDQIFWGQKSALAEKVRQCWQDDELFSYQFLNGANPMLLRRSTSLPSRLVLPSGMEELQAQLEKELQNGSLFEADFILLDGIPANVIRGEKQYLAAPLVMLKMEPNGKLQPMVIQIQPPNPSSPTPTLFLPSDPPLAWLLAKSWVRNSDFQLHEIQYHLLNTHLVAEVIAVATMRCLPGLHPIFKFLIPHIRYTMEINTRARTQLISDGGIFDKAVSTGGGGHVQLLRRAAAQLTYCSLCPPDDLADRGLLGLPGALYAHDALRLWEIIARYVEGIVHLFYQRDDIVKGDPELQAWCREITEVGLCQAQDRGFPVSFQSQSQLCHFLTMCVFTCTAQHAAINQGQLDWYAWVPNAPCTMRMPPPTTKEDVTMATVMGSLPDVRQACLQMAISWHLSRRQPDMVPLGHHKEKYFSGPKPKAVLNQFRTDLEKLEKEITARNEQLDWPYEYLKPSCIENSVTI
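Purified human 12hLO at 150 nM in 25 mM Hepes, 0.01% Triton X-100, pH 7.0, preincubated 15 min at room temperature with compound. Reaction started with 40 uM arachidonic acid, 30 min at room temperature. Hydroperoxide measured by Fe-xylenol orange, 573/405 nm absorbance ratio.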
ERG Ets-DNA blk = qHTS for Small Molecule Inhibitors of the ERG Ets/DNA interaction; hit rate 0.028% among 370,000; fluorescence polarization, His-ERG Ets domain / labelled DNA; Potency, µM (top dose mostly 76.9 µM), for inactives: top-dose FP activity, negative = inhibition, actives largely listed as inhibitors; Transcriptional regulator ERG (Homo sapiens), P11308; AID 624246, 2012; active means well fitted inhibition curve with a large enough effect in the polarisation, with a control signal flat; inconclusive means small, poorly fitted or top-dose-only effect, or effect the other way, or a change in a side signal; inactive means no such curve, though single readings can be large or run the other way; the % refers to the polarisation;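 further: polarization taken with two DNA probes labelled with fluorescein and Texas red; potency means the concentration at half of the fitted maximal effect; % of control where 0% means no effect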
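His-tagged ERG Ets domain (1 uM in the protein solution; 300mM KCl, 50mM Tris-HCl, 1mM EDTA, 1mM DTT, pH 7.5) received compound, then a probe mix of 5 nM fluorescein-DNA and 100nM Texas-615-DNA. Fluorescence polarization was read for both dyes.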
Numbers without * were called inactive; i = inactive; ? = inconclusive; / = not tested or not shown; ! = not active in a repeat; [ ] = another dose, or the depositor's remark. A selection: hits, their analogues and other compounds. The true share with any hit is near 1.3%. Unless noted, the call rests on the fitted dose curve; in most records, active means well fitted curve in the direction sought with a large enough effect; inconclusive means small, poorly fitted or top-dose-only effect, or another doubt; inactive means no such curve, though single readings can be large; an effect the other way counts as inactive or inconclusive.

SMILES	PTHR1 ag	miR-21 act	Giardia killer	PINK1 expr mod	ALOX12 inh	ERG Ets-DNA blk
COc1ccc(NS(=O)(=O)c2ccc(-c3n[nH]c(=S)n3Cc3ccccc3)cc2)cc1	i	-1%	10	2%	?	2%
CCN(CC)/C(Sc1ccccc1)=C(/C(Cl)=C(Cl)Cl)[N+](=O)[O-]	-2%	4%	9	0%	7.9µM*	-5%
CCOc1ccc(-c2cc(C(=O)O)c3ccccc3n2)cc1	-16%[57.5 µM]	27%	-83*	6%[38.3 µM]	?	-3%
COc1ccc([N+](=O)[O-])cc1C(=O)NC1CCN(Cc2ccccc2)CC1	-23%	/	23	0%	40%	-7%
COc1cc(/C=C2\Oc3cc(OS(=O)(=O)c4ccccc4)ccc3C2=O)cc(OC)c1OC	/	/	/	/	-2%	/
CNS(=O)(=O)c1ccc(NCCc2ccc(S(N)(=O)=O)s2)c([N+](=O)[O-])c1	/	/	/	/	18µM*	/
Cc1cc(Nc2cc(NC(=O)c3c(Cl)cccc3Cl)ccn2)nc(N)n1	/	/	/	/	-10%[57.4 µM]	/
N=C1SCC(=O)N1/N=C/c1ccccc1	i	-43%	-11	0%	5%	28µM*
COc1cc(/C=N/n2cc(-c3ccccc3)[nH]c2=S)cc(OC)c1O	-47%	0%	-14	2%	13µM*	2%
COc1ccc(NS(=O)(=O)c2cccc(-c3n[nH]c(=S)n3Cc3ccccc3)c2)cc1	-40%	2%	17	1%	32µM*	0%
COc1ccc(C(=O)NC(=S)NCc2ccccc2)cc1OC	-23%	0%	0	4%	16µM*	-1%
Cc1cc(C)c2[nH]c(=S)cc(C)c2c1	i	2%	12	4%	6.3µM*!	-8%
Oc1c(/C=N/Nc2cccc3cccnc23)ccc2ccccc12	-22%	-76%	-14	?	-12%	-6%
Cc1ccc(C(=O)NC(=S)Nc2ccccc2C(F)(F)F)cc1	i	-23%	-22	6%	7.9µM*	-6%
Cc1ccccc1C(=O)Nc1ccnn1C1CCN(C(=O)C2CCOC2)CC1 (stereo not given)	i	-1%	11	4%	-14%	-3%
CC1=C[C@@H](CNCc2ccccc2O)[C@H](C(C)C)C[C@H]1Cc1nc2c(C)cccc2[nH]1	/	/	/	/	63µM*	/
COc1cc(-c2cc(C(=O)Nc3ccc(O)cc3)c3ccccc3n2)cc(OC)c1OC	-19%	23%	14	0%	45µM*	-5%
COC(=O)[C@@]1(Sc2ccc(C)cc2)CC(=O)N(C(=O)CCc2ccccc2)[C@@H]1c1ccccc1	i	/	/	2%	?	/
Cc1cc(NS(=O)(=O)c2ccc(NC(=S)NCc3ccccc3)cc2)no1	-6%	-6%	16	-2%	45µM*	4%
Cc1nc2cc(OC3(C)CCN(Cc4ccc(OC(F)(F)F)cc4)C3)ccc2s1 (stereo not given)	-22%	/	/	45µM*	?	/
O=C(Nc1ccc2nc(N3CCN(C4CCCCC4)CC3)cc(C(=O)O)c2c1)c1ccc(Cl)cc1	/	/	/	/	13µM*	/
O=C(CCN1CCC(c2ccccc2)C1)c1cccc2ccccc12 (stereo not given)	/	/	/	/	25µM*	/
O=C(Cc1c(F)cccc1Cl)Nc1ccon1	-4%[57.5 µM]	-3%	-12	7.9µM*	26%	-1%
CN1CCC(NC[C@H]2Cn3c(-c4ccc(F)cc4)cnc3CO2)CC1	/	/	/	/	53%[176 µM]	/
CCn1c(Br)nc2c1c(=O)[nH]c(=O)n2C	/	/	/	/	8%	/
SMILES	PTHR1 ag	miR-21 act	Giardia killer	PINK1 expr mod	ALOX12 inh	ERG Ets-DNA blk
COc1ccc(C(=O)N/C(=C/c2cccnc2)C(=O)N2CCCCCC2)cc1OC	11%	1%	?	-2%	0%	7%
CCN1C(=O)[C@H]2[C@@H](c3ccc(OC)cc3)N[C@]3(CCCN(Cc4ccc(C(F)(F)F)cc4)C3=O)[C@H]2C1=O	-25%	/	/	2%	32µM*	/
COc1ccc(C(C(=O)NC2CCCC2)N(C(=O)c2snc(-c3ccc(F)cc3)c2N)c2cccc(F)c2)cc1 (stereo not given)	-9%[57.5 µM]	1%	6	?	-16%	2%
Cc1cc(C(=O)NCCCn2ccnc2)cs1	i	-4%	3	10µM*	7%	-1%
O=C1Cc2cc(-c3csc(NC4CCCCC4)n3)cc3c2N1CCC3	/	/	/	/	11µM*	/
CN(C)c1ncc2nc(-c3ccc(Cl)cc3)c(=O)n(Cc3ccc(F)cc3)c2n1	/	/	/	1%	0%	/
Cc1ccc(S(=O)(=O)CNC(=S)c2cccc(Cl)c2)cc1	-11%	-3%	-10	4%	10µM*	-3%
CCOC(=O)C1CCCN(CC(=O)/C=C2/N(C)c3ccccc3C2(C)C)C1 (stereo not given)	-29%[57.5 µM]	2%	1	1%	?	3%
N#Cc1ccccc1NC(=O)CSc1ncn[nH]1	-18%	-4%	/	1%	-23%	-1%
COc1ccc(S(=O)(=O)Nc2ccc3c(c2)C(=O)N([C@H](C)CO)C[C@H](C)[C@H](CN(C)C(=O)Nc2ccc(F)cc2)OCCCC[C@@H](C)O3)cc1	/	/	/	/	-12%	/
CC12CCC(C/C1=N/NC(=O)Nc1ccccc1)C2(C)C (stereo not given)	-25%	5%	2	19%	-2%	-3%
CCOC(=O)c1ccc(NC(=O)c2c(NC(=O)CCC(=O)O)sc3c2CCCCC3)cc1	-4%	-19%	?	1%	20µM*	-6%
CCCCN(C(=O)c1ccc(-c2ccc(Cl)cc2)o1)c1c(N)n(CCC)c(=O)[nH]c1=O	-20%	/	19	7%	16µM*!	0%
CCOC(=O)N1CCN(C(=O)c2ccc(Cn3c(=S)[nH]c4ccc(Br)cc4c3=O)cc2)CC1	-52%	2%	-26	25µM*	2%	3%
Cc1ccc(-n2ncc3c2CC(C)(C)CC3NC(=O)CCCN2CCCC2=O)cc1 (stereo not given)	-3%	1%	-19	0%	11%	-2%
COc1ccc(-c2cc(N3CCCC(NC(=O)c4ccncc4)C3)n[nH]2)cc1 (stereo not given)	/	/	/	/	45%	/
O=[N+]([O-])c1ccc(Cl)c(CN2CCC(O)CC2)c1	i	-4%	0	-1%	-12%	-9%
CCOC(=O)C1=C(C)N(Cc2ccccc2)C(=O)NC1c1ccc(OC)cc1 (stereo not given)	-81%	5%	-6	2%	-12%	4%
COc1cccc(C2NC(=S)NC(C)=C2C(=O)c2ccccc2)c1OC (stereo not given)	i	22%	6	5%	45µM*	-8%
CC(C)c1ccc(S(=O)(=O)N2CCN(C(C)C(=O)N3CCCC3)CC2)cc1 (stereo not given)	-39%	/	-6	-1%	-7%	-14%[15.4 µM]
CCCCNC1=CC(=O)C(=O)c2ccccc21	-15%	1%	3	0%	?	0%
O=C(CSc1nnc(-c2ccncc2)n1CC1CCCO1)Nc1nccs1 (stereo not given)	i	-7%	12	-1%	-22%	-9%
CN1CC=C2C(C#N)=C(N)C(C#N)(C#N)C(Cc3ccccc3)C2C1 (stereo not given)	i	-3%	-2	18µM*	0%	-15%
COc1ccc(C(=O)CC2(O)C(=O)Nc3c(Cl)ccc(Cl)c32)cc1 (stereo not given)	/	/	/	/	-35%[57.4 µM]	/
COc1ccc(/C=N/NC(=O)C(=O)/C=C2\NC3(CCCC3)Cc3ccccc32)cc1	-14%	-1%	7	-1%	-3%	14%
